Screening data (PubChem BioAssay)
D1 antag: human D1 dopamine receptor antagonism; P21728; HEK293 TREx D1 cells, calcium flux, dopamine EC80; hits give low values; activity change, negative = inhibition, % at 10 µM; 360,000 compounds, 3.2% hits; AID 504652; in the data active means activity change below about -30%; further: on the % scale 0 is the no-effect control and ±100 the full control effect
Target sequence (P21728 whole entry, looked up): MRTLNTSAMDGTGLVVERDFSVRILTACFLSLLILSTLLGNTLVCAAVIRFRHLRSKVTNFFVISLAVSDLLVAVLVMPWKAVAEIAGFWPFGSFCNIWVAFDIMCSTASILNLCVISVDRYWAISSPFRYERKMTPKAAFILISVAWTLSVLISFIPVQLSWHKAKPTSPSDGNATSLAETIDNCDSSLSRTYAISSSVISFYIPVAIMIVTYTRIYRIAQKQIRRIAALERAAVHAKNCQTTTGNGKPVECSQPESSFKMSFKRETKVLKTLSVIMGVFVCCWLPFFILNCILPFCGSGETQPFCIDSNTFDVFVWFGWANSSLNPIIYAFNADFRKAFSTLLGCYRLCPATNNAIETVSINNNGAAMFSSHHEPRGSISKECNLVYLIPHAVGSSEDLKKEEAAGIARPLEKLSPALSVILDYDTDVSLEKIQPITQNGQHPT
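After overnight tetracycline induction at 30 C, force-coupled D1 HEK293 cells took up a no-wash calcium dye at room temperature. Compounds were added and monitored 180 s, and the response to EC80 dopamine was then recorded.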
TRHR enhancer: allosterically enhances the human TRH receptor | P34981 | TRHR cells, fluo-8 calcium fluorescence, EC20 TRH enhancement | enhancement, % at 2 µM | 360,000 compounds, 0.66% hits | AID 493056; in the data active means enhancement above about 30%; further: 0% is about no effect
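TRHR-expressing cells loaded with fluo-8 calcium dye were read kinetically (ex 480/em 530) during compound addition, then stimulated with an EC20 of TRH (10 nM final). Enhancement of the Gq-mediated intracellular calcium response was scored.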
TRHR ag: TRH receptor (human) agonism; TRHR cells, calcium flux fluo-8, FDSS agonist mode; P34981; 360,000 compounds, 0.18% hits; activation, % at 2 µM; further: 0% is about no effect
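Read-out: compound-evoked intracellular calcium rise in TRHR cells, fluo-8 dye, kinetic FDSS fluorescence at 1 s/cycle following a 10-cycle baseline. Cells cultured overnight before dye loading (30 min–1.5 h, RT).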
D1 ag: agonists of human D1 dopamine receptor. P21728. HEK293 T-REx D1 cells, calcium flux, agonist mode. activation, % at 2 µM. 360,000 compounds, 1% hits. AID 504660; further: 0% is about no effect
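Tetracycline-induced HEK293 TREx D1 cells, force-coupled to calcium signalling, were dye-loaded with a no-wash calcium kit. Compound was pin-added after a 10 s baseline. Fluorescence was read kinetically at 1 cycle/s for 180 s, with calcium rises flagged as agonism.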
D1 PAM: potentiators of human D1 dopamine receptor | P21728 | HEK293 TREx D1 cells, calcium flux, dopamine EC20 potentiation | potentiation, % at 10 µM | 360,000 compounds, 0.036% hits; in the data active means potentiation above about 30%; further: 0% is about no effect
Active calls of the source: *; . = no result given; ! = a repeat was not active. The list is not random: actives were taken first. Their share in the collection is about 4.6%. Unless noted, no stated cut-off is given here; in the data, active means activation above about 30%; inactive means the rest.

SMILES	D1 antag	TRHR enhancer	TRHR ag	D1 ag	D1 PAM
CCOc1ccc(C(=O)Nc2ccc(Cl)c(-c3nc4cc(C)cc(C)c4o3)c2)cc1	2	1	0	6	2
Cc1ccc(NC(=O)Nc2nnc(SCC(=O)N3CCCCC3)s2)cc1	.	-2	0	7	-4
COc1ccc(OC)c(NC(=O)Cn2cc(C(=O)c3ccco3)c3ccccc32)c1	11	-3	0	0	2
CCOc1ccc(CCNC(=O)C2=C(C)C(=O)OC23CCCCC3)cc1OCC	-5	2	0	2	0
CC1=C(C(=O)OC(C)C)C(c2cccnc2)n2ncnc2N1 (configuration not stated)	-34*	-3	2	1	.
Cc1ccc(N2C(=O)CS(=O)(=O)C23C(=O)Nc2ccccc23)cc1C (configuration not stated)	-2	2	0	2	4
CCc1ccc(NC(=O)CCS(=O)(=O)c2ccc3c(c2)oc(=O)n3C)cc1	-37*	10	0	-1	-6
c1ccc(CN2C3=NCCCN3c3ccccc32)cc1	-1	6	0	0	-2
COc1ccc(N(C)C(=O)c2nc(-c3cccc(F)c3)n3c2CCCCC3)c(OC)c1	7	-8	0	1	-3
Cc1cc(C(F)F)n2ncc(C(=O)NCc3ccccc3F)c2n1	-32*	-5	0	2	-4
COc1cccc(CNC(=O)COC(=O)/C(C#N)=C/c2ccc(N(C)C)cc2)c1	-17	1	13	74*	.
Cc1ccc(CN2CCN(C3CCOCC3)CC2CCO)cc1 (configuration not stated)	5	1	0	0	8
O=C(N/N=C/c1ccc([N+](=O)[O-])o1)c1cc2ccccc2o1	6	5	0	1	-4
CN1/C(=C\C=C(/C#N)C(=O)Nc2ccc(Cl)cc2)C(C)(C)c2ccccc21	3	8	46*	81*	-5
CC1CCCC(NC(=O)c2ccc(CNc3c(N4CCCC4)c(=O)c3=O)cc2)C1C (configuration not stated)	-32*	17	0	1	-10
CCOc1cc(CNCc2cccs2)ccc1OCC(=O)NC(C)(C)C	-7	2	1	16	-3
Cc1ccc(S(=O)(=O)c2nnn3c2nc(NC2CCCCC2)c2sccc23)cc1C	-39*	24	0	15	-6
CC(=O)c1c(O)cc(O)c(C(C)=O)c1O	-45*	-5	1	3	-7
Cc1nn(CC(=O)NCc2cc3ccccc3[nH]2)c(C)c1[N+](=O)[O-]	-41*	-5	0	-2	-18
COc1ccc(Nc2nc3c([nH]2)c(=O)[nH]c(=O)n3C)cc1	-2	0	0	0	1
COCCCNc1nc2c(-c3cccc(Br)c3)nnn2c2ccccc12	-12	-12	0	2	0
COc1cc(/C=C(\C#N)c2ccccn2)ccc1OCc1ccccc1Cl	13	2	2	10	1
CC(=O)Nc1ccc(S(=O)(=O)NCCNS(=O)(=O)c2ccc(NC(C)=O)cc2)cc1	4	0	1	0	-4
CCOC(=O)c1ccc(NC(=O)CSc2ccc(-c3sc(C)nc3C)nn2)cc1	-42*	-1	0	1	-1
O=C(NNC(=O)C12CC3CC(CC(Cl)(C3)C1)C2)c1csc(N2CCOCC2)n1	10	-3	-1	2	0
SMILES	D1 antag	TRHR enhancer	TRHR ag	D1 ag	D1 PAM
COc1ccc2nc(N(Cc3cccnc3)C(=O)Cc3ccccc3)sc2c1	.	3	-1	18	-1
Cc1cc(C)n2nc(SCC(=O)N/N=C/c3ccccn3)nc2n1	-36*	0	1	1	1
C=CCNC(=O)CSc1nnc(-c2ccc(S(=O)(=O)N3CCCC3)cc2)n1C	-5	-3	-1	6	.
Cc1ccc(C)c(-n2cc(CNCCCn3cccn3)c(-c3ccccc3)n2)c1	-7	-2	2	40*	6
C=CCc1ccccc1OCC(O)CN1CCN(c2ccccc2)CC1 (configuration not stated)	-39*	5	-2	-3	0
COc1ccccc1NC(=O)C1(C)Cc2ccccc2C(=O)O1 (configuration not stated)	-2	7	0	2	-8
CCCCOc1ccccc1Cn1c(=O)oc2ccccc21	4	-3	0	3	1
CC(=O)Oc1cccc(N2C(=O)c3cccc4c([N+](=O)[O-])ccc(c34)C2=O)c1	-54*	-5	5	3	-9
O=C(COC(=O)c1cccc(OC(F)F)c1)NC(=O)NC1CCCCC1	-11	2	-1	43*	-3
Cc1[nH]c2ccccc2c1/C=N/NC(=O)CCC(=O)Nc1ccccc1	-48*	17	1	1	-4
Cc1ccc2cc(C#N)c(N3CCCN(C(=O)C4CCCO4)CC3)nc2c1 (configuration not stated)	-44*	1	-1	2	3
CCCn1c(CN(C)Cc2ccccc2)nc2c1c(=O)n(C)c(=O)n2C	-43*	-3	-1	4	0
CCOc1cccc2sc(NC(=O)c3ccc(S(=O)(=O)N4CCCCC4)cc3)nc12	-2	3	0	1	5
Nc1c(C(=O)NCc2ccccc2)nnn1Cc1cccc(Br)c1	2	0	0	2	-1
Cc1ccc(CNc2nc(-c3ccco3)nn2C(=O)c2ccccc2[N+](=O)[O-])cc1	-62*	37*	-2	7	-2
CC1CCN(S(=O)(=O)c2nnc(NC(=O)c3cccc(Br)c3)s2)CC1	10	-1	0	1	0
Cc1ccc(C(OCC(O)CNCc2ccc(F)cc2)c2ccccc2)cc1 (configuration not stated)	4	1	2	67*	31*
CC(C)C(=O)Nc1c(-c2ccccc2F)c(=O)c2ccccc2n1C	12	9	-2	2	-2
Cc1ccc(NC(=O)CSc2nc(-c3ccco3)nc3cc(=O)[nH]n23)cc1C	7	16	-1	4	-2
CC(C)OC(=O)CSc1nc2ncc(Cl)cc2[nH]1	-30*	0	-1	2	-5
CCOc1ccccc1NC(=O)CCc1c(C)nn(-c2ccc(N3CCOCC3)nn2)c1C	-68*	1	0	0	-9
COc1cc2c(cc1OC)C(c1ccccc1)N(C(=O)C(C)(C)C)CC2 (configuration not stated)	1	14	0	-1	4
O=C(O)CCCCCNC(=O)CCn1cnc2ccccc2c1=O	-51*	-2	0	1	-13
COc1ccc(CNC(=O)Cc2ccc(NC(=O)N3CCSc4ncccc43)cc2)cc1	-6	7	0	1	-1
Cn1c(=O)c2c(ncn2CC(O)CNc2ccc(Cl)cc2)n(C)c1=O (configuration not stated)	-37*	2	0	2	-6
Cc1cccc(N2CCN(c3nc4ccccc4c(=O)n3-c3ccc(Cl)cc3)CC2)c1C	10	-2	0	0	0
